Assays:
[1] = molecular target: T1, Aspartate--tRNA(Asp/Asn) ligase (Mycobacterium tuberculosis (strain ATCC 25618 / H37Rv)) (UniProt P9WFW3); assay: Assay for Asp RNA synthetase-1 from Mycobacterium tuberculosis; format: functional; design: scale not given: direction of the effect not stated beside the values; conditions: 30 µM; further: in the data most compounds retested in dose-response had high values
T1 sequence (whole entry): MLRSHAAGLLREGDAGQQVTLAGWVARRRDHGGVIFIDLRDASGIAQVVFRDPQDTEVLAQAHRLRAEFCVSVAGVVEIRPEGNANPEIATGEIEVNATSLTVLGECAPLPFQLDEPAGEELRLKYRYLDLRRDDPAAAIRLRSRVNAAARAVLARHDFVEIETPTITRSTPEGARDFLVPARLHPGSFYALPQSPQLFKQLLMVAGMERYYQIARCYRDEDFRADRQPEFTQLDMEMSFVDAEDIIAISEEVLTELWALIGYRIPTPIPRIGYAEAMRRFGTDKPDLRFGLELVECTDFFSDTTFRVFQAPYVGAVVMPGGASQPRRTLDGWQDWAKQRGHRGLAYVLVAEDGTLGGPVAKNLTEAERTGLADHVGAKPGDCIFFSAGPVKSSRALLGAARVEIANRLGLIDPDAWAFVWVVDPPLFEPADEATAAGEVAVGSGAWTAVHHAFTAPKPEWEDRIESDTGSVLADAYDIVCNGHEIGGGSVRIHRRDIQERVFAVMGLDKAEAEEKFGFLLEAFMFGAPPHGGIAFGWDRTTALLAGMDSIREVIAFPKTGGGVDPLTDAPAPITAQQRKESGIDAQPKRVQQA

[2] = molecular target: Shiga toxin 2 (Escherichia coli O157:H7) (UniProt P09385+P09386); assay: E. coli 0.157:H7 Shiga Toxin SOP - stx2 screening assay; format: functional; design: scale not given: direction of the effect not stated beside the values; conditions: 30 µM

Row | Compound | Percent Effect [1] [%] | Percent Effect [2] [%]
1 | CC(=O)c1cccc(NC(=O)CN2CCCCC2C2OCCO2)c1 (configuration not stated) | 1.76 | -1.62
2 | O=C(c1ccncc1)N1CCC2(CC1)CC(Oc1cccnc1)CO2 (configuration not stated) | 4.1 | 12.2
3 | Cn1ccnc1CN1CCC2(CC1)CC(NC(=O)c1ccccn1)CO2 (configuration not stated) | 2.38 | -19.4
4 | O=C(c1ccco1)N1C[C@H]2CCCN(CC3CCOCC3)[C@H]2C1 | 11.5 | 2.22
5 | O=C(NC1(c2cccc(F)c2)CCOCC1)c1ccoc1 | 2.05 | -19.4
6 | Cc1cnn(C2CN(Cc3nc(-c4ccco4)no3)C2)c1 | -7.28 | 10.9
7 | CC(C)N1CC(C(=O)NCCOc2ccc3c(c2)OCO3)CC1=O (configuration not stated) | -3.6 | 13.8
8 | CC(C)c1nc2n(n1)CC(NCc1nnc(C(C)C)o1)CC2 (configuration not stated) | 5.81 | 19.6
9 | Cc1cc(-c2nn(C)c(Cl)c2CN2Cc3ccccc3C(O)C2)no1 (configuration not stated) | 8.53 | 43.3
10 | CCc1nc(CN(C)C2CCN(CCc3ccccn3)C2)no1 (configuration not stated) | 8.1 | -35.9
11 | CCOCCn1c(=O)[nH]c2cc(C(=O)N(C)CCc3cn[nH]c3)ccc21 | 0.279 | -26.7
12 | Cc1nc(O)c2nnn(C[C@H]3CCCN3C(=O)c3cccc(F)c3)c2n1 | 2.16 | -4.92
13 | CCOc1ccc(S(=O)(=O)NC(=O)CCC2CCCO2)cc1 (configuration not stated) | 2.17 | 23.1
14 | O=C(c1ccn(-c2ccccc2Cl)n1)N1CCSCC1 | 1.45 | 8.96
15 | COc1cccc(CNCc2c(C(C)C)nn(C)c2N(C)C)c1OC | -3.61 | 31.1
16 | CN(C)C[C@@H]1C[C@@H]2CN(C(=O)c3ccoc3)CC[C@@H]2N1CC1CC1 | 2.34 | 8.89
17 | Cc1ccc(C)c(C(C(=O)O)N2CCCN(Cc3ccccn3)CC2)c1 (configuration not stated) | -3.28 | 2.34
18 | O=C(NCC1CC1)C1CN(C(=O)c2cccnc2)CC12CCOCC2 (configuration not stated) | -2.58 | -10.2
19 | CCCN(C(=O)c1ccccn1)c1nc2c(s1)CCc1c-2cnn1C | 55.9 | -72.4
20 | CC(C(=O)N1CCN(c2cnccn2)CC1)n1cncn1 (configuration not stated) | 2.72 | 2.13
21 | CC(C(=O)Nc1ncccn1)N1CCCN(c2nccs2)CC1 (configuration not stated) | 0.767 | -54.2
22 | Cc1ccc(S(=O)(=O)NC(=O)c2cccc3c2OCCO3)c(C)c1 | -3.08 | -9.09
23 | CCN(CC)CCNC(=O)c1nn(CC)cc1Cl | -6.16 | -57
24 | CC(C)(C)C(=O)N1C[C@H](c2ccsc2)[C@H]2CN(Cc3cccs3)CC[C@H]21 | -0.28 | -20.2
25 | Cc1ccc(NC2CCN(C(=O)c3cnc(C)s3)CC2)nn1 | -1.51 | -19.5
26 | O[C@]1(c2ccccn2)CC[C@@H]2CN(Cc3cccc4ncccc34)C[C@@H]21 | 0.581 | -21.3

Row | Compound | Percent Effect [1] [%] | Percent Effect [2] [%]
27 | COCCNS(=O)(=O)c1cccc2c1CN(C(=O)c1ccccc1)CC2 | -2.79 | -27.5
28 | O=C(Nc1ccc(N2CCCC2)nc1)N1CCc2sccc2C1 | 0.155 | -146
29 | COCCn1cc2c(n1)C(CNCc1ccc(F)cc1)OCC2 (configuration not stated) | 1.2 | -6.53
30 | CC(=O)Nc1cccc(OCCNC(=O)N(C)Cc2ccco2)c1 | -1.02 | -16.7
31 | CN1CCN(C(=O)c2cncc(CC3CCCN(C)C3)c2)CC1 (configuration not stated) | -1.68 | -19.2
32 | CCCOCCCNc1nccc(-c2cn(C)nc2C)n1 | -3.96 | 18.1
33 | CCc1nc(C2CCCN2CCn2cncn2)no1 (configuration not stated) | 0.0232 | -0.231
34 | CCOC(=O)NC(C(=O)NCc1ccc(N2CCCCC2)nc1)C(C)C (configuration not stated) | -3.06 | 21.9
35 | CCOc1ccccc1OC1CCN(C(=O)c2nc(=O)[nH][nH]2)CC1 | -1.63 | -11.2
36 | CC(C)C(=O)N1CCN(Cc2csc(-c3ncccn3)n2)CC1 | -4.22 | 0.445
37 | CC(C)(C)c1nc(CN2CCCC2Cn2cccn2)no1 (configuration not stated) | -2.09 | -50.8
38 | CCNC(=O)C1CCN(Cc2csc(-c3ccc(C)o3)n2)CC1 | 6.68 | -30.3
39 | COCCN1CCC(CNC(=O)c2cc(C)cc(C)c2)C1 (configuration not stated) | -2.92 | -3.77
40 | CCc1nnc2n1CCN(C(=O)c1cc3cc(F)ccc3[nH]1)C2 | -1.91 | -31.4
41 | c1ccc2sc(N3CCOC(Cn4cccn4)C3)nc2c1 (configuration not stated) | 6.21 | 12.4
42 | CN(C)S(=O)(=O)N1CCN(C(=O)c2ccc3ccn(C)c3c2)CC1 | -0.254 | 4.4
43 | CNC(=O)c1cccnc1Oc1ccccc1 | -3 | 8.4
44 | CNC(=O)CCCNCc1c(C)nn(C)c1N(C)C | 2.12 | -15.3
45 | NC(=O)c1cc(C2CCCN(C(=O)CCc3cscn3)C2)n[nH]1 (configuration not stated) | -4.07 | -14.1
46 | Cc1cc(C2CCCN2CCCS(=O)(=O)c2ccccc2)no1 (configuration not stated) | -1.06 | -12.2
47 | O=c1[nH]c(CN(Cc2ccco2)C2CCCC2)nc2ccccc12 | -3.64 | -24.3
48 | COc1ccc(F)cc1C(C)NC(=O)Nc1nnc(C)s1 (configuration not stated) | -0.889 | 15.6
49 | Cc1ccc(CN(C)C(=O)CN2CC(n3cccn3)C2)o1 | 1.26 | -26.8
50 | Cc1cc(C)n(C2CN(CC(=O)NC3CCOCC3)C2)n1 | -1.88 | -2.98
51 | CC(C)N(C)C(=O)C1=NOC2(CCN(C(=O)c3ccc(Cl)cc3)C2)C1 (configuration not stated) | 1.19 | -2.21
52 | O=C(CCc1cscn1)N1CCCC(n2ccnc2)C1 (configuration not stated) | -3.19 | -12.2

Row | Compound | Percent Effect [1] [%] | Percent Effect [2] [%]
53 | CCOc1ccc(N2CCCN=C2NC(=O)c2cccc(Cl)c2)cc1 | 9.12 | -69.6
54 | CC(=O)Nc1nc(C(=O)N2CCCC2c2ccccc2C)cs1 (configuration not stated) | -0.698 | 1.85
55 | O=C1CC(N(C(=O)c2ccc3[nH]c4c(c3c2)CCCC4)C2CC2)C(=O)N1 (configuration not stated) | 1.2 | -28.8
56 | NC(=O)CCN1CCC(C(=O)c2cc(F)ccc2F)CC1 | 0.12 | -0.638
57 | O=C(NCCN1CCC(c2cccs2)CC1)c1ccccc1C(F)(F)F | -10.3 | -49.7
58 | COCCC(=O)N1CCC2(CC1)CC(c1ccccc1)CN(C)C2 (configuration not stated) | -3.3 | 17.5
59 | CC(=O)N1CCN(CCNS(=O)(=O)c2ccc(C)c(F)c2)CC1 | -1.95 | 5.72
60 | COCCNC(=O)c1sc(Nc2ccc(Cl)cn2)nc1C | -1.92 | -31.4
61 | CN(CCn1nc2ccccn2c1=O)CC(=O)NC1CC1 | -5.57 | -5.23
62 | Cn1ncc2c(N3CCN(C(N)=O)CC3)nc(C3CCCC3)nc21 | 1.25 | -24.2
63 | Cn1cc(CNCCn2cccn2)c(-c2cccnc2)n1 | 1.65 | -0.247
64 | COCCO[C@H]1CCN(C(=O)c2ccc[nH]2)[C@H]1Cc1ccncc1 | -0.0147 | -2.78
65 | COCCN1CCOCC2(CCCN(Cc3ccc(C)o3)C2)C1 (configuration not stated) | -0.582 | -6.63
66 | CC1CN(CC(=O)NC2CCCC2)CCN1c1ccc2nncn2n1 (configuration not stated) | -3.52 | -41.8
67 | CCOc1ccccc1C(=O)N1CCCC1c1ncc2c(n1)CCNC2 (configuration not stated) | -3.07 | 48.2
68 | COCCN1C(=O)C[C@@H]2[C@H]1CCN2C(=O)COc1ccccc1 | -2.36 | -1.37
69 | O=C(c1ccc(N2CCCC2)nn1)N1CCCC(n2cccn2)C1 (configuration not stated) | 3.23 | 23.7
70 | O=C(NCCN1CCCCC1)c1scnc1Cl | -1.07 | 30.3
71 | CN(Cc1cccc(Cl)c1)S(=O)(=O)N1CCOCC1 | 2.4 | 7.77
72 | CC1CCCCN1CCNC(=O)c1ccn(-c2ccc(F)cc2)n1 (configuration not stated) | 3.98 | -12.3
73 | O=C(CCn1ccc2cc(Br)ccc21)NCc1ccc(C(=O)O)cc1 | 8.3 | 30.7
74 | COc1ccccc1CNC(=O)Cn1ncc2c1c(C)nn2C | -0.668 | -20.2
75 | Cc1cc(C)n(CC2CN(CCOc3cccc(F)c3)CCO2)n1 (configuration not stated) | 3.93 | 36.7
76 | CN(C)CCN1C(=O)CCC12CCN(C(=O)c1cccnc1)CC2 | -0.637 | -8.32
77 | Clc1ccc(OCCCN2CCN(c3cnccn3)CC2)cc1 | 1.06 | -6.97
78 | Cc1cc(CN(C)C(=O)C2CCCN(C(=O)c3cccs3)C2)no1 (configuration not stated) | 5.71 | -56.4

Row | Compound | Percent Effect [1] [%] | Percent Effect [2] [%]
79 | O=C(COCc1ccccc1)N1CCC(OCc2cccnc2)CC1 | -4.62 | 11.5
80 | COc1cccc(CN2CCCCCC2c2cccs2)c1O (configuration not stated) | 0.335 | -75.8
81 | CCn1ccnc1CN1CCCN(C(=O)c2cc(Cl)c[nH]2)CC1 | -5.23 | -18.9
82 | COc1ccc(C(C)N2CCN(Cc3nccn3C)CC2)cc1Cl (configuration not stated) | -0.0303 | 16
83 | CCn1cnnc1C1CCN(C(=O)c2ccccc2OC)CC1 | -4.13 | 14.1
84 | CNc1cc(C2CCCN2Cc2ccccc2OCC(=O)O)ccn1 (configuration not stated) | 5.46 | 4.73
85 | CN(Cc1ccco1)Cc1ccccc1CNC(=O)c1ccc[nH]1 | 0.725 | 26.7
86 | Cn1nc(CNC(=O)c2ccc(Cl)cc2)c2c1CCOC2 | 2.4 | -5.64
87 | COc1nc(C)cc(C)c1CNC(=O)N(C)Cc1cnn(C)c1 | 4.2 | 6.51
88 | O=C(c1cccnc1N1CCOCC1)N1CCCC1Cn1cccn1 (configuration not stated) | -2.94 | 31.6
89 | c1cc(CNCc2ccc3c(c2)CCO3)cc(N2CCOCC2)n1 | -4.98 | -32.6
90 | Cc1cnn(CC2CCCCN2CC(=O)Nc2c(C)n[nH]c2C)c1 (configuration not stated) | -1.88 | -12.9
91 | CC(CNC(=O)Nc1ccc(N(C)C)nc1)Cn1cccn1 (configuration not stated) | 5.91 | -40.9
92 | Cc1nc(C)n(CC2CN(CCOCC(F)(F)F)CCO2)n1 (configuration not stated) | 3.1 | 8.57
93 | CN(C)c1ccccc1C(=O)N1C[C@@H](CN2CCOCC2)[C@@H](CO)C1 | -3.28 | 10.2
94 | COc1ccc(C2CC(=O)Nc3c2cnn3C)cc1 (configuration not stated) | -0.607 | -21.4
95 | O=C(c1ccccn1)N1C[C@@H]2CC[C@H](C1)N(C(=O)CCc1cccs1)C2 | 12 | -22
96 | O=C(N1CCCO1)[C@@]12CCO[C@@H]1CCN(Cc1ccccc1)C2 | -1.34 | -5.88
97 | Cc1oncc1C(=O)NCc1cc(=O)n2c(n1)CN(C)CCC2 | 16 | -2
98 | Cc1noc(C)c1CN(C)C(=O)NC1CCN(c2ncccn2)CC1 | 0.9 | 9.61
99 | CN1CCN(Cc2ccccc2CNC(=O)c2ccc(Br)cc2F)CC1 | 2.64 | -9.7
100 | CCC1=N[C@@]2(CC[C@@H]3CN(Cc4ccc(Cl)cc4)C[C@@H]32)C(=O)N1 | 0.626 | 3.7
101 | CN1CCCc2cc(CNC(=O)c3ccc(NC4CC4)nc3)ccc21 | -3.1 | -12.6

Reference: ChEMBL document CHEMBL3988442, “University of Dundee, Small-Polar-MMV Screening Library” (2021)
